{"source": "PubChem BioAssay AID463173", "about": "(ICCB-Longwood Screening Facility, Harvard Medical School, 2010)", "note": "The whole screen tested about 52,000 compounds, of which about 4,300 (8.3%) were called active. The sample holds actives, similar compounds and a random draw of the others, so the mix is not that of the screen. A number with no mark means an inactive call. Cut-off read from the data, not from the text of the source: active = survival mostly below about 52% (no sharp cut-off); inactive = mostly above about 56%.", "data": [{"test_system": "DeltatarO mutant", "assay": "growth inhibition of S. aureus wild type versus tarO mutant, primary screen, teichoic acid synthesis inhibitors, RN4220, OD600 (AID 463173)", "settings": "OD600, 18 h, stronger effect = lower value, screened at 18.75 µg/mL (by protocol)", "values": [{"smiles": "COC(=O)c1cc2sccc2n1Cc1nc(-c2ccc(Cl)cc2)oc1C", "survival": "90%"}, {"smiles": "O=C(CCS(=O)(=O)c1cc(Br)cc2c1N(C(=O)C1CC1)CC2)NCc1ccccc1Cl", "survival": "100%"}, {"smiles": "COc1cc(C(=O)Nc2ccc(NC(=O)c3ccc(C(C)(C)C)cc3)cc2)cc(OC)c1OC", "survival": "132%"}, {"smiles": "Cc1cccc(N2CCN(Cc3nnc(-c4ccccc4C)o3)CC2C)c1", "note": "(centres undefined)", "survival": "33% (active)"}, {"smiles": "CN(C)C(=O)COc1ccc(S(=O)(=O)c2ccc(OCC(=O)N(C)C)cc2)cc1", "survival": "109%"}, {"smiles": "Cc1ccc(C)c(NC(=O)C(c2ccccc2)N2Cc3ccccc3C2=O)c1", "note": "(centres undefined)", "survival": "117%"}, {"smiles": "Cc1ccc(N2C(=O)CCSC23C(=O)N(Cc2ccccc2)c2ccccc23)cc1F", "note": "(centres undefined)", "survival": "89%"}, {"smiles": "COc1cc(C(=O)Nc2cccc(OCc3cc(=O)n4cc(C)sc4n3)c2)cc(OC)c1OC", "survival": "90%"}, {"smiles": "Cc1ccc(OCC(=O)Nc2cccc(-c3nc4ccccc4o3)c2C)cc1C", "survival": "55% (active)"}, {"smiles": "COCCNc1nc2c(c(=O)n(C)c(=O)n2C)n1Cc1c(F)cccc1Cl", "survival": "57%"}, {"smiles": "O=C(CN1C(=O)COc2ccc(S(=O)(=O)NC3CCCC3)cc21)NCc1ccccc1Cl", "survival": "80%"}, {"smiles": "O=C(Cn1nc(Cc2cccnc2)c2ccccc2c1=O)Nc1cccc(C(F)(F)F)c1", "survival": "54%"}, {"smiles": "COc1ccc(NC(=O)N(C(C)C)C2CCN(C(C)=O)CC2)c(OC)c1", "survival": "-2% (active)"}, {"smiles": "CCOc1ccc(C(=O)NCCc2sc(-c3ccc(OC)c(OC)c3)nc2C)cc1", "survival": "109%"}, {"smiles": "Cc1ccc(C(CC(=O)Nc2ccc(F)c(Cl)c2)N2Cc3ccccc3C2=O)cc1", "note": "(centres undefined)", "survival": "88%"}, {"smiles": "COc1ccc(N(Cc2nnc3n2CCCCC3)C(=O)Nc2ccc(Cl)cc2)cc1Cl", "survival": "85%"}, {"smiles": "O=C(CSc1nc2ccsc2c(=O)n1-c1ccc(Br)cc1)NCc1ccccc1", "survival": "73%"}, {"smiles": "CCOC(=O)c1cc2sccc2n1CC(=O)NC1CCC(C)CC1", "note": "(centres undefined)", "survival": "95%"}, {"smiles": "O=C(Nc1ccc2nn(-c3ccccc3)nc2c1)c1ccc(-c2cccc(Cl)c2)o1", "survival": "105%"}, {"smiles": "CCC(Oc1ccccc1)C(=O)Nc1nnc(S(=O)(=O)N2CCCC2)s1", "note": "(centres undefined)", "survival": "103%"}, {"smiles": "CCOc1ccc(-c2cc(NC(=O)Nc3ccccc3Cl)c(C(=O)OC)s2)cc1", "survival": "56%"}, {"smiles": "COC(=O)c1ccc(CN(Cc2ccc(OC)c(OC)c2)S(=O)(=O)c2cc(C(=O)Nc3cccc(C)c3)ccc2F)cc1", "survival": "86%"}, {"smiles": "Cc1cc(C)cc(NC(=O)CSc2nc(-c3ccccc3)c3cc(F)ccc3n2)c1", "survival": "87%"}, {"smiles": "CC1=C(c2ccc(C)c(C)c2)S(=O)(=O)N(Cc2ccc(C(=O)NCc3ccc(C)cc3)cc2)C1=O", "survival": "92%"}, {"smiles": "CCN1CCN(c2cc(C)c3cc(NC(=O)c4cc(OC)cc(OC)c4)ccc3n2)CC1", "survival": "47% (active)"}, {"smiles": "Cc1ccc(Cn2c(=O)n(CCc3ccc(Cl)cc3)c(=O)c3ccccc32)cc1", "survival": "42% (active)"}, {"smiles": "NC(=O)c1c(NC(=O)c2noc3c2CCCC3)sc2c1CCCC2", "survival": "40% (active)"}, {"smiles": "Cc1ccc(Nc2c(-c3ccc(N4CCOCC4)cc3)nc3ncccn23)cc1", "survival": "139%"}, {"smiles": "CCc1cccc(C)c1NS(=O)(=O)c1c(C(=O)N2CCCCCC2)c(C)n(C)c1C", "survival": "101%"}, {"smiles": "CCN(CCCNC(=O)c1cc2cc3ccc(OC)cc3nc2s1)c1cccc(C)c1", "survival": "83%"}, {"smiles": "O=C(c1ccc2c(Cl)c3c(nc2c1)CCCC3)N1CCN(c2ccc(Cl)cc2)CC1", "survival": "92%"}, {"smiles": "CCN(CC)C(=O)Cn1cc(SCC(=O)Nc2ccccc2C)c2ccccc21", "survival": "74%"}, {"smiles": "Cc1ccc(CNC(=O)Cn2c(=O)n(Cc3ccc(F)cc3)c(=O)c3sc4ccccc4c32)cc1", "survival": "92%"}, {"smiles": "Cc1ccc(Cn2ccnc2SCC(=O)NCc2ccc(F)cc2)cc1", "survival": "101%"}, {"smiles": "Cc1ccc(-c2noc(CN(C3CCCCC3)S(=O)(=O)c3ccc(C)cc3)n2)cc1", "survival": "62%"}, {"smiles": "COC(=O)c1ccc(NC(=O)C(=O)NCC(c2cccnc2)N2CCc3ccccc32)cc1", "note": "(centres undefined)", "survival": "34% (active)"}, {"smiles": "COc1cccc(Nc2sc(C(=O)c3ccc(F)cc3)c(N)c2C(=O)NCc2ccc(C)cc2)c1", "survival": "91%"}, {"smiles": "COC(=O)CN1C(=O)CSc2ccc(S(=O)(=O)Nc3ccc(F)c(Cl)c3)cc21", "survival": "83%"}, {"smiles": "CC1Cc2ccccc2N1C(=O)CSc1nnc(-c2ccccc2Cl)o1", "note": "(centres undefined)", "survival": "49% (active)"}, {"smiles": "O=C(C1CC1)N1CCc2cc(Br)cc(S(=O)(=O)Nc3ccc(F)c(F)c3)c21", "survival": "110%"}, {"smiles": "CCCCN1CC(c2nc3ccccc3n2CCCCOc2cccc(C)c2C)CC1=O", "note": "(centres undefined)", "survival": "2% (active)"}, {"smiles": "Cc1ccccc1OCC(=O)NCC(c1ccc(Cl)cc1)N1CCCCC1", "note": "(centres undefined)", "survival": "66%"}, {"smiles": "COc1ccccc1CNC(=O)C1CCN(c2nc3ccc(C)cc3[nH]2)CC1", "survival": "100%"}, {"smiles": "O=C(COc1ccc(Cl)cc1)Nc1nnc(S(=O)(=O)N2CCCCCC2)s1", "survival": "55% (active)"}, {"smiles": "COc1cccc(N2C(=O)CSC23C(=O)N(Cc2ccccc2F)c2ccccc23)c1", "note": "(centres undefined)", "survival": "67%"}, {"smiles": "Cc1ccc(C(C)(C)C)c(OCC(=O)NCCc2nc3ccccc3[nH]2)c1", "survival": "70%"}, {"smiles": "CC(C)CNC(=O)N1[C@H](c2cccs2)[C@@H](C)C(=O)[C@@H](C)[C@@H]1c1cccs1", "survival": "54%"}, {"smiles": "C=CCc1c(C)[nH]c2ccccc2c1=O", "survival": "98%"}, {"smiles": "Cc1ccc(NC(=O)c2c(C)cc(C)nc2SCC(=O)Nc2ccc(Br)cc2)cc1", "survival": "40% (active)"}, {"smiles": "CCOc1cc(C2NC(=O)c3c(sc4c3CCN(C)C4)N2)ccc1OC(=O)c1ccc(F)cc1", "note": "(centres undefined)", "survival": "56%"}, {"smiles": "COc1ccccc1CNc1ccc(-c2nc(-c3ccccn3)no2)cc1[N+](=O)[O-]", "survival": "43% (active)"}, {"smiles": "CCC(Oc1ccccc1)C(=O)Nc1cccc(OCc2cc(=O)n3cccc(C)c3n2)c1", "note": "(centres undefined)", "survival": "128%"}, {"smiles": "Cc1cccc(C(=O)Nc2cccc(OCc3cc(=O)n4cccc(C)c4n3)c2)c1", "survival": "92%"}, {"smiles": "O=C(NCc1ccccc1)c1ccc(CSc2nc3cccnc3n2Cc2cccc(F)c2)cc1", "survival": "101%"}, {"smiles": "O=C(NCCS(=O)(=O)N1CCN(c2ccccc2F)CC1)c1cc(=O)c2ccccc2o1", "survival": "71%"}, {"smiles": "CCOc1ccc(S(=O)(=O)N(CC(=O)Nc2cccnc2)c2ccccc2)cc1", "survival": "114%"}, {"smiles": "COc1ccccc1N1CCN(C(=O)C(CCSC)NS(=O)(=O)c2ccc3c(c2)oc(=O)n3C)CC1", "note": "(centres undefined)", "survival": "87%"}, {"smiles": "COc1ccc(OC)c(CNC(=O)c2ccc(-c3nc(CSc4ccccc4)c(C)o3)cc2)c1", "survival": "120%"}, {"smiles": "CC1CCCN(Cc2c(O)ccc3c(=O)c(Oc4ccc(C(C)(C)C)cc4)c(C(F)(F)F)oc23)C1", "note": "(centres undefined)", "survival": "17% (active)"}, {"smiles": "CCN1CCc2c(sc(NC(=O)c3ccc(S(=O)(=O)N(C)C4CCCCC4)cc3)c2C(N)=O)C1", "survival": "80%"}, {"smiles": "COc1ccc(N2CC(NC(=O)c3ccc(Br)o3)CC2=O)cc1", "note": "(centres undefined)", "survival": "81%"}, {"smiles": "Cc1ccc(NC(=O)c2nc(S(C)(=O)=O)ncc2N(Cc2ccco2)Cc2cccs2)c(C)c1", "survival": "38% (active)"}, {"smiles": "COc1ccccc1N1CCN(CC(O)COc2cc(C)cc(C)c2)CC1", "note": "(centres undefined)", "survival": "71%"}, {"smiles": "O=C(O)c1ccc(Nc2nc(-c3ccccc3)c3cc(Br)ccc3n2)cc1", "survival": "21% (active)"}, {"smiles": "Cc1ccc(SCc2nc(-c3ccc(C(=O)NCc4ccc(Cl)cc4)cc3)oc2C)cc1", "survival": "76%"}, {"smiles": "COc1ccc(-c2onc(C)c2C)cc1S(=O)(=O)N1CCN(c2ccc(Cl)cc2)CC1", "survival": "64%"}, {"smiles": "CCCOc1ccc(C(=O)N(Cc2ccc(Cl)cc2)Cc2ccco2)cc1", "survival": "50%"}, {"smiles": "O=S(=O)(c1ccc(Br)cc1)c1nnn2c1nc(NC1CCCCCC1)c1sccc12", "survival": "63%"}, {"smiles": "CCC(Sc1nccn1C)C(=O)Nc1cc(C)on1", "note": "(centres undefined)", "survival": "90%"}, {"smiles": "CCCCCc1ccc(-c2ccc(C(=O)Oc3ccc(C(=O)OC)cc3)cc2)nc1", "survival": "71%"}, {"smiles": "Cc1cccc(NC(=O)CC2Nc3cccc4cccc(c34)NC2=O)c1", "note": "(centres undefined)", "survival": "64%"}, {"smiles": "O=C(CSc1nc(-c2ccc(Cl)cc2)nc2c1Cc1ccccc1O2)N1CCCCC1", "survival": "96%"}, {"smiles": "Cc1ccc(NC(=O)c2ccc(=O)n(CC(=O)Nc3ccccc3)n2)cc1", "survival": "85%"}, {"smiles": "COc1ccc(NC(=O)c2c(N)c(C(=O)c3ccc(C)cc3)n3ccccc23)cc1OC", "survival": "82%"}, {"smiles": "CCn1cc(C(=O)N2CCN(c3ccc(OC)cc3)CC2)c(=O)c2cc(S(=O)(=O)N(C)C3CCCCC3)ccc21", "survival": "122%"}, {"smiles": "O=C(c1ccc2c(c1)N(Cc1ccc(Cl)cc1)C(=O)c1ccccc1S2(=O)=O)N1CCOCC1", "survival": "96%"}, {"smiles": "O=c1cc(-c2ccccc2)nc(SCc2nc(-c3ccc(Cl)cc3)no2)[nH]1", "survival": "69%"}, {"smiles": "O=C1c2[nH]nc(-c3ccc(F)cc3)c2C(c2ccccc2F)N1c1ccccc1", "note": "(centres undefined)", "survival": "10% (active)"}, {"smiles": "CC(C)(C)OC(=O)N1CCC(c2c(C(=O)N3CCN(c4ccccn4)CC3)cnn2-c2ccc(F)cc2F)CC1", "survival": "79%"}, {"smiles": "COCCn1c(COc2cccc(OC)c2)nnc1SCC(=O)NC1CCCC1", "survival": "82%"}, {"smiles": "COc1ccc(-c2cc(C(=O)NC(C)c3ccccc3)c3cc(C(C)C)ccc3n2)cc1", "note": "(centres undefined)", "survival": "101%"}, {"smiles": "CCC(Sc1nc2ccccc2c2nc(CCn3c(C)nc4ccccc43)nn12)C(=O)Nc1ccc(F)cc1", "note": "(centres undefined)", "survival": "67%"}, {"smiles": "O=C(Nc1c2c(nn1-c1ccc(Cl)cc1)CS(=O)(=O)C2)c1cccc(Cl)c1", "survival": "71%"}, {"smiles": "CCCN(CCC)S(=O)(=O)c1ccc(C(=O)N2CCC(=O)c3ccccc32)cc1", "survival": "94%"}, {"smiles": "CCOC(=O)c1ccc(NC(=O)NCCOCCn2c(=O)oc3ccccc32)cc1", "survival": "77%"}, {"smiles": "Cc1cccc2c1-c1sc(C(=O)NCc3ccccc3Cl)cc1CO2", "survival": "55%"}, {"smiles": "COc1ccccc1NC(=O)C1=C(C)Nc2nc(CCCO)nn2C1c1cccc(O)c1", "note": "(centres undefined)", "survival": "144%"}, {"smiles": "COc1ccc(Cn2ccnc2SCC(=O)NCc2ccco2)cc1", "survival": "75%"}, {"smiles": "COc1cc2nc(SCc3ccc(C)cc3)n3nc(CCn4nc(C)cc4C)nc3c2cc1OC", "survival": "58%"}]}]}
